A selection: hits, their analogues and other compounds. The true share with any hit is near 0.81%.
Ec RNAP inh: E. coli RNAP inhibitors, biochemical. AID 559, 2006. inhibition, %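 (tested at 10 µM)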. 0.2% of 62,000 active. DNA-directed RNA polymerase subunit beta (Escherichia coli (strain K12)), P0A8V2. E. coli RNA polymerase, fluorescence transcription assay; in the data active means inhibition above about 20%;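 further: 0% = enzyme without compound and 100% = no enzyme blank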
Target sequence (P0A8V2 whole entry, looked up): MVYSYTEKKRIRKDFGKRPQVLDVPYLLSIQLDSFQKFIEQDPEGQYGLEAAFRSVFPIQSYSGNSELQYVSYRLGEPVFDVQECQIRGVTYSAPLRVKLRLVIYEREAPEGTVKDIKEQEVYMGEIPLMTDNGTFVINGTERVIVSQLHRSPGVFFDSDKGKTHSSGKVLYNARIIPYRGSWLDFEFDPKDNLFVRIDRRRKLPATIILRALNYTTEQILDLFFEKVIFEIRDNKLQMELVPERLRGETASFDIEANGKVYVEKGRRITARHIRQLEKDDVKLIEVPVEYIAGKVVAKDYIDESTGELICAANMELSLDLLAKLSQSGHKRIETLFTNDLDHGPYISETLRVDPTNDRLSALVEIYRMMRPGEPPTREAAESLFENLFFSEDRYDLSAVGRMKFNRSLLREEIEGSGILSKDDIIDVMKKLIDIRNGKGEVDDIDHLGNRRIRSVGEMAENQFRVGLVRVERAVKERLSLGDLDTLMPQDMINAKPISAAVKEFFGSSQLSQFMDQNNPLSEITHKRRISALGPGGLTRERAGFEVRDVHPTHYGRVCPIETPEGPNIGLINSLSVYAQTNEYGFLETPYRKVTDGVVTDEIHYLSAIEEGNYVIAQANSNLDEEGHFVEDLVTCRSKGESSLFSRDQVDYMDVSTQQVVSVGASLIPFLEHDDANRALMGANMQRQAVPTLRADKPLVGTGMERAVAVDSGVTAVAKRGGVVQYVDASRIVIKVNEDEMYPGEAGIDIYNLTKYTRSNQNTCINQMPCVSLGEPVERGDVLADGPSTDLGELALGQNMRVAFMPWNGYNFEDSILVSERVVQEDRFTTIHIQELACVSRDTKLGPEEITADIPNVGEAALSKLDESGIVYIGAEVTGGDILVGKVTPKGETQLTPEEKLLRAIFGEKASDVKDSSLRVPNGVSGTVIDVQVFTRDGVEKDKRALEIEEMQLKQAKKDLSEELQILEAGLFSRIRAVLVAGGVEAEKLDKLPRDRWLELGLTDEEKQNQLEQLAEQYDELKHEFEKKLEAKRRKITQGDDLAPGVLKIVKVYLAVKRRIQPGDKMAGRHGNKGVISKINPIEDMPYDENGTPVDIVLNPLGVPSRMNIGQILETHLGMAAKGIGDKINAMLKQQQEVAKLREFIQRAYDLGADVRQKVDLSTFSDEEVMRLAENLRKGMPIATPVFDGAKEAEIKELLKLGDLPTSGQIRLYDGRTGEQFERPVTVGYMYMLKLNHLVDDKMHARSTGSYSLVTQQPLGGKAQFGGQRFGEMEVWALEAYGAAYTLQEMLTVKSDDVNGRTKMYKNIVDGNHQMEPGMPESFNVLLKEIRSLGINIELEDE
BAP1 block: inhibitors of BAP1 deubiquitinase, primary screen, biochemical, Ub-AMC fluorescence, kinetic. Ubiquitin carboxyl-terminal hydrolase BAP1 (Homo sapiens), Q92560. recombinant BAP1, Ub-AMC hydrolysis fluorescence kinetic; active compounds read low. calls only at 20 µM. 0.48% of 72,000 active. AID 436, 2006;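 active means activity remaining at or below 50% of control, provided the compound also passes the data quality filters; inactive means the rest, including low values that fail the filters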;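 further: 100% = DMSO wells rate and 0% = substrate alone blank rate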
CatB inh: human cathepsin B inhibitors, primary screen, biochemical, fluorogenic substrate. inhibition, %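 (tested at 10 µM)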. purified cathepsin B, fluorescence. P07858. 0.1% of 63,000 active. AID 453, 2006; in the data active means inhibition above about 21%;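 further: 0% = enzyme with no compound and 100% = no enzyme blank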
CatS block: inhibitors of human cathepsin S, biochemical, compound mixtures. recombinant cathepsin S, AMC dipeptide fluorescence, pooled mixtures. P25774. AID 501, 2006. 0.06% of 62,000 active. inhibition, %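 (tested at 5 µM per compound within 10-compound mixtures)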; in the data active means inhibition above about 32%, passing the limit was not always enough; inconclusive means no clear call, values can overlap the other calls;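 further: 0% = enzyme without compound and 100% = blank without enzyme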
CatL block: inhibitors of human cathepsin L, biochemical. Procathepsin L (Homo sapiens), P07711. purified cathepsin L, fluorogenic substrate, fluorescence. inhibition, %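 (tested at 10 µM)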. 0.17% of 58,000 active. AID 460, 2006; in the data active means inhibition above about 45%;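 further: 0% = enzyme with no compound and 100% = no enzyme blank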
CatB mixtures: cathepsin B inhibitors from pooled compounds, primary screen, biochemical, compound mixtures, AMC fluorescence. P07858. Purified cathepsin B, AMC dipeptide fluorescence. inhibition, %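 (ten-compound pools at 5 µM per compound and 50 µM total)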. 0.06% of 62,000 active. AID 488, 2006; in the data active means inhibition above about 22%, passing the limit was not always enough; inconclusive means no clear call, values can overlap the other calls;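 further: 0% = enzyme without compound and 100% = no enzyme blank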
BAP1 inh conf: BAP1 deubiquitinase inhibitors, hit retest, confirmation, orthogonal assay, biochemical, Ub-ethyl ester substrate, HPLC readout; shares compounds with BAP1 block; purified BAP1, Ub-ethyl ester hydrolysis; active compounds read low; % of control activity, % at 20 µM; 8% of 310 active;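 active means percent of control activity at or below 60%; inconclusive means HPLC trace unusable from injection failure or solvent front hiding peaks; inactive means the rest, plus ubiquitin peak ratio over a set limit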
The depositor's hits bear a star; i = inactive; ? = inconclusive; . = no result shown; + = active, no number.

SMILES | Ec RNAP inh | BAP1 block | CatB inh | CatS block | CatL block | CatB mixtures | BAP1 inh conf
CCOc1ccc(OCC)c(NC(=O)c2[nH]c(C)c(C(C)=O)c2C)c1 | -3 | + | 0 | -4 | -5 | -4 | 121
COc1ccccc1CN(Cc1cc2c(C)ccc(C)c2[nH]c1=O)Cc1nnnn1Cc1ccco1 | 5 | + | 4 | 4 | . | -6 | 94
COc1ccc(CC(=O)Nc2ccc(-c3noc(-c4cccc(OC)c4)n3)cc2)cc1 | 0 | + | 4 | -7 | -2 | 5 | 77
O=C(Nc1ccc(Cl)c([N+](=O)[O-])c1)c1cccnc1 | . | i | . | . | . | . | .
CCOc1cccc2sc(NC(=O)c3ccc(Br)s3)nc12 | 10 | + | 2 | 4 | 11 | 0 | 81
CCc1ccc(C(=O)CSC2=C(C#N)C(c3ccco3)C(C(C)=O)=C(C)N2)cc1 (stereo not drawn) | 9 | i | 6 | 2 | 18 | -2 | .
CC(C)(C)c1ccc(-c2nc3cc(NC(=O)c4ccc(Br)o4)ccc3o2)cc1 | . | i | . | . | . | . | .
CC(=O)C1=C(C)NC(SCC(=O)c2ccc(Cl)c(Cl)c2)=C(C#N)C1c1ccco1 (stereo not drawn) | 9 | + | 14 | 4 | 24 | 2 | 42*
CCCn1c2c(c(O)c(C(=O)Nc3ccccc3)c1=O)CCCC2 | 4 | + | 1 | 1 | 6 | 3 | 81
COC(=O)c1cc2nc(-c3ccc(OC)c(OC)c3)cc(C(F)(F)F)n2n1 | 3 | + | 2 | 2 | -1 | 4 | 129
Cc1cccc2cc(CN(Cc3cccs3)C3(c4nnnn4C4CCCC4)CCCC3)c(=O)[nH]c12 | 2 | + | -2 | -8 | -2 | -7 | 74
Cc1csc(NC(=O)c2cc3c(s2)CCC3)n1 | 1 | . | -1 | 2 | . | 3 | .
Nc1c(C(=O)c2ccc(Br)s2)oc2ccccc12 | 7 | + | 3 | 2 | . | 5 | 81
N#C/C(=C(/O)CN1C(=O)c2ccccc2C1=O)c1nc2ccccc2[nH]1 | 5 | i | 4 | -1 | 10 | -6 | .
COc1ccc(OC)c2c1sc(=NC(=O)c1ccco1)n2C | 6 | + | -2 | 6 | 14 | 2 | 91
CC1CCN(S(=O)(=O)c2ccc(NC(=O)Cn3nnc(-c4ccccc4)n3)cc2)CC1 | 4 | i | -4 | 4 | -10 | 3 | .
CCOC(=O)c1cnc(SCC(=O)Nc2sc(C)c(C)c2C#N)nc1N | 8 | + | -1 | -13 | 3 | 2 | 31*
COc1ccc(NC(=O)Cn2nnc(-c3ccccc3F)n2)cc1 | 12 | i | 4 | -3 | 4 | 2 | .
CCc1ccc(C2NC(=O)NC(C)=C2C(=O)OCc2ccccc2)cc1 (stereo not drawn) | . | i | . | . | . | . | .
Cc1ccc(-c2nnn(CC(=O)Nc3ccc(S(=O)(=O)N4CCC(C)CC4)cc3)n2)cc1 | 4 | + | 1 | -3 | 14 | -2 | 73
O=C(O)CCc1ccc(-c2ccccc2)n1-c1cccc(O)c1 | . | + | . | . | . | . | 143
CC(C)(C)C1CCc2c(sc3c2C(=O)NC(c2cccc(Cl)c2)N3)C1 (stereo not drawn) | . | i | . | . | . | . | .
O=c1[nH]c(SCc2ccc(F)cc2)nc2c1cnn2-c1ccc(F)cc1 | 3 | + | 3 | 23 | 29 | 4 | 57*
COc1ccc(NC(=O)C(C(C)C)N2C(=O)c3ccccc3C2=O)c(OC)c1 (stereo not drawn) | . | i | . | . | . | . | .
CCOC(=O)c1c(NC(=O)c2cccs2)sc(C)c1CC | 4 | + | 4 | -4 | -15 | 0 | 59*
SMILES | Ec RNAP inh | BAP1 block | CatB inh | CatS block | CatL block | CatB mixtures | BAP1 inh conf
C=CCn1c(SCC(=O)Nc2ccc(C(=O)OCC)cc2)nnc1-c1cccs1 | 10 | i | 7 | 1 | . | 5 | .
Cc1ccccc1OCc1nnc(SCC(=O)Nc2ccc3c(c2)oc2ccccc23)n1C | 1 | + | -6 | -3 | 0 | 6 | 120
CC(=O)C1=C(C)NC(SCC(=O)c2ccc(F)cc2)=C(C#N)C1c1ccco1 (stereo not drawn) | 5 | i | 4 | -7 | -1 | 3 | .
Cn1ccnc1SCC(=O)Nc1ccc2c(c1)COC2=O | 10 | . | -2 | -16 | -6 | -2 | .
Cc1cc(NC(=O)c2ccc(COc3ccc(Cl)c(C)c3)o2)no1 | 0 | + | -1 | 8 | 19 | 1 | 163
CCCSC1=N/C(=C\C=C\c2ccco2)C(=O)S1 | 7 | + | -2 | -6 | -17 | 5 | 86
COc1ccc(C(=O)C(OC(=O)c2ccncc2)c2ccccc2)cc1 (stereo not drawn) | . | i | . | . | . | . | .
CCCCOc1ccc(NC2=NC3(CCCC3)N=C(N)N2)cc1 | 8 | + | 2 | 3 | 22 | -2 | 98
Brc1ccc(C2Nc3cccc4cccc(c34)N2)o1 | 4 | + | 7 | 15 | -2 | 4 | 86
COc1ccc(NC(=O)Cn2nnc(-c3ccccc3NC(=O)C3CC3)n2)cc1 | 11 | i | -1 | 19 | -8 | 5 | .
CCCOC(=O)C1=C(C)NC2=C(C(=O)CCC2)C1c1ccccc1OCc1ccccc1 (stereo not drawn) | . | i | . | . | . | . | .
COc1cccc(-n2nc(C(=O)Nc3ccc4c(c3)OCO4)c3ccccc3c2=O)c1 | 4 | i | -5 | 5 | 8 | 4 | .
Nc1nn(S(=O)(=O)c2cccc3nsnc23)cc1-c1ccc(Br)cc1 | 9 | + | 3 | 7 | 18 | 0 | ?
CC(=O)[C@@H]1[C@@H]2C(=O)N(Cc3ccccc3)C(=O)[C@@H]2C2c3ccccc3C=CN21 (stereo partly drawn) | 4 | i | -3 | 0 | -3 | 3 | .
N#C/C(=C\c1ccc[nH]1)Sc1nc2ccccc2s1 | 1 | + | 2 | 6 | 9 | -3 | 86
O=C(Nc1ccccc1)C1=C(O)CC(c2ccoc2)CC1=Nc1ccccc1 (stereo not drawn) | 9 | + | 3 | -2 | 8 | 3 | ?
CCc1cc2cc3c(cc2nc1SCC(=O)N1CCN(C(=O)c2ccco2)CC1)OCO3 | 6 | i | 0 | 1 | 12 | -1 | .

Source: PubChem
